Where “and” joins values, the source holds several entries; their conditions need not be identical. Equal values may be shown once. The panel holds about 79,000 compounds, 15% with a hit somewhere; the sample as a whole holds those more often. The source holds several records for some structures; these can differ, active in one and inactive in another. Calls of active or inactive are those of the source. No stated cut-off is given here; in the data, active means growth inhibition above about 70%; inactive means the rest.
Legend:
[1] = NCI Yeast Anticancer Drug Screen. Data for the rad50 strain (AID 155);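 further: 0% = growth of vehicle-only cultures of the same strain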; conditions: S. cerevisiae rad50 strain growth inhibition, stronger effect = higher value; at 50.0 µM unless noted
Outline: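 Readout: growth inhibition relative to vehicle-treated cultures. Compound exposure was carried out in a genetically defined yeast strain deficient in DNA damage repair.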

[2] = NCI Yeast Anticancer Drug Screen. Data for the mec2-1 strain (AID 157); conditions: S. cerevisiae mec2-1 strain, stronger effect = higher value; at 50.0 µM unless noted
Outline: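 Vehicle-treated cultures served as reference for growth inhibition of compound-exposed mec2-1 yeast.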

[3] = NCI Yeast Anticancer Drug Screen. Data for the sgs1 mgt1 strain (AID 161);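 further: 0% = growth of cultures given vehicle only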; conditions: S. cerevisiae sgs1 mgt1 strain, stronger effect = higher value; at 50.0 µM unless noted
Outline: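 Genetically altered yeast, compound exposure, growth inhibition relative to vehicle.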

[4] = NCI Yeast Anticancer Drug Screen. Data for the cln2 rad14 strain (AID 165);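 further: 0% = growth equal to vehicle treated cultures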; conditions: S. cerevisiae cln2 rad14 strain, stronger effect = higher value; at 50.0 µM unless noted
Outline: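 Each compound was tested on cln2 rad14 yeast. Inhibition of growth was calculated against vehicle-exposed controls.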

[5] = NCI Yeast Anticancer Drug Screen. Data for the bub3 strain (AID 167); conditions: S. cerevisiae bub3 mutant strain, stronger effect = higher value; at 50.0 µM unless noted
Outline: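 Readout: yeast growth inhibition, expressed relative to vehicle-only wells. The test organism is a mutant strain from a panel with lesions in DNA repair or checkpoint genes.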

[6] = NCI Yeast Anticancer Drug Screen. Data for the mlh1 rad18 strain (AID 175); conditions: S. cerevisiae mlh1 rad18 strain growth inhibition, stronger effect = higher value; at 50.0 µM unless noted
Outline: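 Vehicle-treated cultures served as the reference for growth inhibition in a yeast strain carrying DNA damage repair alterations exposed to each compound.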

| Structure (SMILES) | growth inhibition [1] | growth inhibition [2] | growth inhibition [3] | growth inhibition [4] | growth inhibition [5] | growth inhibition [6] |
| --- | --- | --- | --- | --- | --- | --- |
| COc1cc(CCCC(C(=O)O)C(=O)O)cc(OC)c1OC | 14.2% (inactive) | -13.3% (inactive) | -11.9% (inactive) | 15.8% (inactive) | -0.9% (inactive) | 11.7% (inactive) |
| COC(=O)c1cc(Br)cc(Br)c1N | 26.1% (inactive) | -12.9% (inactive) | 0.3% (inactive) | -35.1% (inactive) | 3.6% (inactive) | 32.4% (inactive) |
| COc1ccc(/C=C2\N=C(c3ccc([N+](=O)[O-])cc3)OC2=O)cc1OC | -5.35% (inactive) | -2.75% (inactive) | -14.8% (inactive) | -15.5% (inactive) | 0.25% (inactive) | -17.1% (inactive) |
| CCOC(=O)c1c(C)nc(C)c(C(=O)OCC)c1-c1ccc(N(C)C)cc1 | 3.7% (inactive) and -7.5% (inactive) | 1.75% (inactive) and 1.25% (inactive) | 84% (active) and -1.3% (inactive) | -4.4% (inactive) and -6.05% (inactive) | 1.8% (inactive) and -14.7% (inactive) | 4.05% (inactive) and 5.25% (inactive) |
| Cc1cccc(CO)c1NC(=O)NCCCl | -0.4% (inactive) | -12.2% (inactive) | -4.55% (inactive) | -32.2% (inactive) | -17.9% (inactive) | 3.25% (inactive) |
| COc1cccc(C2c3cc4c(cc3OC(NNS(=O)(=O)c3ccc(C)cc3)C2C)OCO4)c1OC (centres undefined) | 3.75% (inactive) | 4.55% (inactive) | 10.3% (inactive) | 8.05% (inactive) | 36.9% (inactive) | 18.2% (inactive) |
| COc1ccc(COC(=O)Nc2ccccc2F)c(OC)c1OC | 3.15% (inactive) | -9.55% (inactive) | 30.7% (inactive) | -3.55% (inactive) | 26.6% (inactive) | 16.7% (inactive) |
| O=C(O)C[N-]CC(=O)O.OO.[O]=[V] | -16.9% (inactive) | 1.5% (inactive) | -1.7% (inactive) | -30.7% (inactive) | 3.75% (inactive) | 3.55% (inactive) |
| CCCCCCCCC(=O)Nc1cccc(O)c1 | -6.7% (inactive) | -12.4% (inactive) | -8.45% (inactive) | -48.6% (inactive) | -26.4% (inactive) | -13.8% (inactive) |
| CC1(CI)COC(c2ccccc2)(C2CCCCC2)OC1 (centres undefined) | 2.95% (inactive) | -5.15% (inactive) | 5.2% (inactive) | 35.3% (inactive) | -16.2% (inactive) | 15.9% (inactive) |
| Cc1nn(C(=O)Cc2ccccc2)c2c1C(c1ccc(Cl)cc1)SC(N)=N2 (centres undefined) | -30.1% (inactive) | -31.5% (inactive) | -29.1% (inactive) | 6.45% (inactive) | -23.6% (inactive) | -25.1% (inactive) |
| CC(=O)Nc1cc(S(=O)(=O)O)cc2cc(S(=O)(=O)O)cc(O)c12 | -20.9% (inactive) | -13.3% (inactive) | -0.05% (inactive) | 21.8% (inactive) | 15.6% (inactive) | -8.2% (inactive) |
| CCSc1nnc(Sc2c3ccccc3nc3ccccc23)s1 | 26.9% (inactive) | 3.15% (inactive) | -13.1% (inactive) | 11.4% (inactive) | 16.8% (inactive) | 76% (active) |
| CN(C)CCC(C#N)c1ccccc1 (centres undefined) | -18.6% (inactive) | -15.6% (inactive) | -2.7% (inactive) | -26.4% (inactive) | -3.8% (inactive) | -5.55% (inactive) |
| CCCCOC(=O)/C=C/C(=O)OCCCC | -34.6% (inactive) | 9.6% (inactive) | 8.85% (inactive) | 4% (inactive) | -0.45% (inactive) | 43.9% (inactive) |
| C[n+]1ccc(/C=N/O)cc1 | -5.05% (inactive) | -22.4% (inactive) | -0.45% (inactive) | 2.95% (inactive) | 8.45% (inactive) | -11.2% (inactive) |
| NC(N)=N/N=C(/CC1OC(=O)c2ccccc21)c1ccc2ccccc2c1 (centres undefined) | -3.2% (inactive) | -12.4% (inactive) | -2.65% (inactive) | 6.5% (inactive) | -16.1% (inactive) | -11.9% (inactive) |
| CC(C)OC(=O)c1ccc(CCC2=CC(=O)C(Br)=CC2=O)cc1 | 50.7% (inactive) | 62.4% (inactive) | 65.5% (inactive) | 56% (inactive) | 51% (inactive) | 90% (active) |
| Cc1nc(Nc2ccc(Cl)cc2)c2cnn(-c3ccc(Cl)cc3)c2n1 | -1.9% (inactive) | -2.25% (inactive) | -7.95% (inactive) | -41% (inactive) | -2.3% (inactive) | -5.05% (inactive) |
| CCc1ccc(NC(=O)c2ccccc2)cc1CC | -11.3% (inactive) | -11% (inactive) | -2.5% (inactive) | -97.3% (inactive) | -4.05% (inactive) | -19.1% (inactive) |

| Structure (SMILES) | growth inhibition [1] | growth inhibition [2] | growth inhibition [3] | growth inhibition [4] | growth inhibition [5] | growth inhibition [6] |
| --- | --- | --- | --- | --- | --- | --- |
| C[N+](C)(C)CCc1ccc(Cl)cc1 | 10.2% (inactive) | 7.45% (inactive) | 9.7% (inactive) | -3.7% (inactive) | -0.05% (inactive) | 21.8% (inactive) |
| CCNC(=O)CCCC(=O)OC | 9.75% (inactive) | 4.55% (inactive) | 18.9% (inactive) | 14.6% (inactive) | 7.35% (inactive) | 2.2% (inactive) |
| CCCCC/C(C=O)=C\c1ccccc1 | 38.5% (inactive) | 15.8% (inactive) | 39.5% (inactive) | -12.2% (inactive) | 18% (inactive) | 38% (inactive) |
| O=C(O)CCC(=O)N1c2ccccc2CC1c1c[nH]c2ccccc12 (centres undefined) | -8.45% (inactive) | -13.9% (inactive) | -6.55% (inactive) | 18.6% (inactive) | 2% (inactive) | 5.6% (inactive) |
| Cn1cnc([N+](=O)[O-])c1Sc1ncn[nH]1 | -3.45% (inactive) and 6% (inactive) | 3.3% (inactive) and -1.85% (inactive) | 8.45% (inactive) and 2.6% (inactive) | 0.35% (inactive) and 24.6% (inactive) | 4% (inactive) and 21.8% (inactive) | -54.3% (inactive) and 0.9% (inactive) |
| Cc1ccc(Nc2nc(-c3ccc(-c4ccc([N+](=O)[O-])cc4)o3)cs2)cc1 | 20.5% (inactive) | 19.5% (inactive) | 31.8% (inactive) | 31.5% (inactive) | 28.7% (inactive) | 44% (inactive) |
| N#Cc1c[nH]c(=O)[nH]c1=O | -25.3% (inactive) | -25.4% (inactive) | -13.4% (inactive) | 2.15% (inactive) | 1.85% (inactive) | -45.6% (inactive) |
| [N-]=[N+]=CC(=O)C1OC12C1CC3CC(C1)CC2C3 (centres undefined) | -9.2% (inactive) | -5.85% (inactive) | 2.45% (inactive) | -6.25% (inactive) | 5.2% (inactive) | 4.55% (inactive) |
| c1ccc2nc3c(cc2c1)NCC3 | -2.3% (inactive) | 5.15% (inactive) | -14.4% (inactive) | -22.6% (inactive) | -8.25% (inactive) | -20.9% (inactive) |
| c1ccc(NN=Nc2ncnc3nc[nH]c23)cc1 | 3.35% (inactive) | 5.9% (inactive) | -2.2% (inactive) | -11.8% (inactive) | 7.7% (inactive) | 2.7% (inactive) |
| CC(=O)N(C)c1ccccc1 | -19.2% (inactive) | -20.9% (inactive) | -16.4% (inactive) | -40.5% (inactive) | -8.45% (inactive) | -7.55% (inactive) |
| CCCSCCC(NC(=O)c1ccccc1)C(=O)O (centres undefined) | -14.6% (inactive) | -10% (inactive) | -10.1% (inactive) | -12.9% (inactive) | -15.2% (inactive) | -26.4% (inactive) |
| O=Cc1cccc2ccc3cccc(C(=O)Cl)c3c12 | 20.4% (inactive) | 46.9% (inactive) | 37.8% (inactive) | 18% (inactive) | 62.5% (inactive) | 32.5% (inactive) |
| COc1ccc(/C=N/NC(=S)NN)cc1 | -6.6% (inactive) | 9.1% (inactive) | 13% (inactive) | -18.9% (inactive) | 33.6% (inactive) | 13.2% (inactive) |
| CN(C)CC(C(=O)/C=C/c1ccccc1)C(C)(C)C (centres undefined) | -10.4% (inactive) | -21.9% (inactive) | -16.2% (inactive) | 11.6% (inactive) | -11% (inactive) | -38.3% (inactive) |
| COC(=O)C(Cc1nc2ccc(Cl)cc2[nH]c1=O)/C(=N\N)C(=O)Nc1cc(C)c(Cl)cc1S(=O)(=O)O (centres undefined) | 24.9% (inactive) | -2% (inactive) | 5.5% (inactive) | -70.3% (inactive) | -3.35% (inactive) | 5.95% (inactive) |
| Cn1nnnc1NCc1ccccc1 | -2.55% (inactive) | 5.35% (inactive) | -5.85% (inactive) | -24.6% (inactive) | -2% (inactive) | 5.15% (inactive) |
| CCC(C)C/C(C)=N/Nc1ccc([N+](=O)[O-])cc1[N+](=O)[O-] (centres undefined) | -0.4% (inactive) | 7.85% (inactive) | 0.65% (inactive) | -16.4% (inactive) | 12.7% (inactive) | -6.25% (inactive) |
| C#CCN(N=O)C(=O)NCCCCC(NC(C)=O)C(=O)NCc1ccccc1 (centres undefined) | 3.4% (inactive) | -16.9% (inactive) | -16.9% (inactive) | 5% (inactive) | -16.2% (inactive) | -15.1% (inactive) |
